Test results published in the supplement of paper PMC3334620.
Whole data set: some 33,000 sequences, median “E-score (-0.5 to 0.5)” near -0.041, cut for the highest 2% near 0.37. The full list was thinned out, with the highest values kept by preference.

The sequences below were run against T1, Ecm22 (UniProt Q05958) (assay: PBM E-score (8-mer binding enrichment) (E-score (-0.5 to 0.5)); higher = stronger / more preferred TF binding). Details: protein concentration: 200 nM; construct: GST-full length.
T1 sequence: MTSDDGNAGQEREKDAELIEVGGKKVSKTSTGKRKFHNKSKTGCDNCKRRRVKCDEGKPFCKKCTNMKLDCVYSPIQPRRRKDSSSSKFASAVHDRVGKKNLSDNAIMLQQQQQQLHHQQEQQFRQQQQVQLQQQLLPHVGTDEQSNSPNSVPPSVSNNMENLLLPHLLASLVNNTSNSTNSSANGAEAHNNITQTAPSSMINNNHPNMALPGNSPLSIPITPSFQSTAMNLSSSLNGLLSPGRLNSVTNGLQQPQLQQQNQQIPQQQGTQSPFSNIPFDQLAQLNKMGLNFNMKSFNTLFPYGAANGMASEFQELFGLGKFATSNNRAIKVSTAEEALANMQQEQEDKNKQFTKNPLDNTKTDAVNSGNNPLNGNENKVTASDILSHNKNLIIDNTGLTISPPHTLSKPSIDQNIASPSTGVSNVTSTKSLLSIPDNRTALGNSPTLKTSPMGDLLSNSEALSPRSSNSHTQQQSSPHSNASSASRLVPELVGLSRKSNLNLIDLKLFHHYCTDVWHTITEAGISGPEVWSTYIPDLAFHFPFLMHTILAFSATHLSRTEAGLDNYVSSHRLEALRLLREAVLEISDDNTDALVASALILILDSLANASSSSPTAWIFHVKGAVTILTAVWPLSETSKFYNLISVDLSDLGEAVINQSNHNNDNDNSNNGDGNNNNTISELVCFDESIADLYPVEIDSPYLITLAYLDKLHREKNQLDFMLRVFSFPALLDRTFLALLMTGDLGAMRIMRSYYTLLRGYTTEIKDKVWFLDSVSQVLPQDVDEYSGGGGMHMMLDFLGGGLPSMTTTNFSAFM
Procedure: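 Universal 'all 10-mer' protein binding microarrays (Agilent AMADID 015681) probed with GST-tagged S. cerevisiae TFs (full-length or DBD) made by in vitro transcription/translation (PURExpress), about 100-200 nM. Bound TF was detected with fluorescent anti-GST. Each ungapped 8-mer (which stands for itself and its reverse complement) is scored by the PBM enrichment score (E-score), a modified Wilcoxon-Mann-Whitney statistic from -0.5 to +0.5, computed with the Universal PBM Analysis Suite. Scale: above 0.35 generally sequence-specific binding.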

Sequence	PBM E-score
ATGGTACC	-0.225
TGAATTAA	0.099
CCCCGTAG	0.0215
ACGGGGCA	0.114
AAACGATA	0.435
AACCCCGT	0.0296
CGCGGCTA	0.0813
ATTCTTAC	-0.026
GGTACCCA	-0.145
CTCGTGGA	-0.0176
ACACTCCT	-0.163
CCCGTACC	0.446
GGGTATAC	0.15
ACGAGCGC	0.327
GGTTCATA	0.0139
AGTACTTA	0.0475
AGTGGGCG	-0.167
ATGATACA	-0.0736
CAGGAAAA	-0.019
AAGGCGCA	-0.0313
CACGAGTA	0.157
CTAAACAG	-0.109
TCCTACGA	0.26
CAAACGAA	0.438
CGGCGTAG	-0.00106

Sequence	PBM E-score
CACGAAAG	-0.0739
CCCAGGTC	-0.218
ATACGAAT	0.45
ATTACGAA	0.349
ACCGACCG	0.278
ATGACGTG	-0.166
CACGATTA	0.1
AGTCCAAA	-0.108
AATTCAGA	-0.0476
ACGACGCC	0.33
CACCGTAA	0.277
ACCGAGAT	0.178
ATTGACTC	-0.0667
CAGGAAGG	-0.357
AGACATTG	-0.268
CAAGCCGA	0.0727
TCGCTAAA	0.34
AACGGCGA	0.381
AGGTTAGA	-0.186
CTAAGCTC	-0.2
ATCGTACA	0.465
TGTATCAA	-0.0485
AGACGATC	-0.0754
ATCGTTCA	0.402
AAGCGAAC	0.268

Sequence	PBM E-score
AACGTATC	0.127
GTAACCGA	0.332
CGTTCATA	0.386
CGGACGTA	0.205
ACTCGTTA	0.348
AGATAGGG	-0.127
CCGTTCGA	0.152
TAGTCTAA	-0.04
CTCGCTGA	-0.0623
AAGCTGGG	-0.271
ACCGATAT	0.138
CACGAATC	0.0959
AGCTAACA	-0.248
CTCTTAAC	0.0664
GGCGTTCA	0.00425
CTTGTGTC	-0.0755
CGGCACTA	-0.0606
CACGAAGG	0.0498
AACGAACC	0.408
AGGAACAG	-0.257
AAATTGAA	-0.166
TAGTCAGA	-0.276
CTATTCGA	0.0817
CCTCGTAG	0.41
ATGGGCCC	-0.157

Sequence	PBM E-score
AACGGCGT	0.242
CCCCGTAC	0.377
CGACAAAG	0.192
CTACCAAG	-0.23
ACGTTTAC	0.304
CGAACGAG	0.428
ACTCAACC	-0.0151
AAGATCAA	-0.0315
CCAAGGCA	-0.0888
GCCGTAGA	0.213
GCACGGCA	-0.0485
AGTCGTGC	-0.0872
AACGTATA	0.411
AAACTGTC	-0.0481
AACGACGT	0.435
GGCTACAA	0.042
GGTACGGA	0.413
GTTCGTAA	0.427
AACCGTAT	0.341
AACGACGG	0.444
CCGAGGCA	0.0444
AGTACGCG	0.197
AAATACGT	0.0932
AGGTACTG	-0.183
CATGGCGC	-0.137

Sequence	PBM E-score
GAGCGGGC	-0.0404
AACTAACG	0.141
CGCCGTAG	0.119
CACGAAAC	0.147
ACTGTACC	-0.0754
ACCCTACG	-0.142
CACTGTCG	0.109
CAATCGTG	-0.215
CTAACGAC	0.282
ATGTACGC	0.112
GCGAGGTA	0.285
TAGTCCGA	0.123
ACATTCGA	0.0496
GTCAGGGA	-0.19
CAGGCTGC	-0.272
ATATACGC	0.299
ACACGACG	0.251
GAAGTCGC	0.108
CCTCGGGC	0.0916
GTACGGTA	0.385
CTAGAACA	-0.0457
GACGCCTA	-0.221
ACCGAGGT	0.225
AGAACGTC	-0.0743
CCGGATAA	0.0584

Sequence	PBM E-score
GACGAACC	0.0132
AATACGGG	0.229
ACGTATTG	0.22
CGTGCGTA	0.233
CTCAACCC	-0.14
ACTCGTCT	0.172
GGAAACGA	0.426
CATGTACA	-0.0676
GCTCTAGA	-0.226
CCACAAGA	-0.185
AGATCGTA	0.389
AATACCGT	0.197
CGAGGACA	0.0726
GACTGAAC	0.0447
GCCGTACC	0.441
AGCGGTGC	0.0264
GATCGTAC	0.454
CTCTCCGC	-0.147
AAGTACGA	0.448
CTGAACGC	0.023
AGCGAGTA	0.363
AATAAACA	0.0258
AAACGATT	0.42
TCGGATAA	0.372
AATCGTAA	0.333

Sequence	PBM E-score
ATTGCAGG	-0.00797
GCATTTAC	-0.0379
ATAAGGAG	-0.0163
GCGTATAA	0.394
AACGAACA	0.409
ATTCTCGA	0.168
CGATCGAA	0.164
GTTCGTCA	0.0919
AAACGACT	0.437
ATACGGGA	0.389
CCCAACCA	0.0792
TACGAATA	0.43
TACGAGTA	0.467
ATTTATAA	0.0523
ATGGACTG	-0.151
ATCGTTAA	0.403
TATACGGA	0.439
AGGCCCAT	-0.148
AGATGAAG	-0.13
GGCGTTTA	0.166
TACGAGAA	0.462
CTTTGGCA	-0.144
CTCTCTAA	-0.232
CCGAGGCC	0.117
GCATCGAA	0.0551

Sequence	PBM E-score
ACTCGTAA	0.437
CTACGACC	0.413
CACGTACG	0.338
ACGATCGG	0.274
TCCCCGGA	0.00406
GCAGCGCA	-0.0703
CGGCCGTA	0.34
ACGAGATC	0.433
GACACCCA	-0.171
AGCCGGAA	-0.0725
CCGAGTAG	0.0401
GGTTCCTA	-0.128
ACTCGTGC	0.0518
AACGTACG	0.378
ACATTTGA	-0.158
CCAAGGGA	-0.0775
GCTACCTA	-0.156
CCGAGTAA	0.256
AGTTCCGA	0.226
AAACGGAC	0.307
GCTAGCCC	-0.379
ACTTTACA	-0.00715
GGGTGGAA	-0.284
AGCGTTCA	-0.121
CGGCGTTA	0.0563

Sequence	PBM E-score
AATAACAA	-0.0956
GGCATCCC	-0.315
GCTTCGTA	0.441
CTAGAAGA	-0.0952
AGAGGCTA	-0.209
CCAGAGAA	0.0432
ATTCGTAG	0.325
CAAACGGA	0.202
GGCAACGA	0.417
ATCGGTCG	0.211
CTGTACGA	0.48
CCGTATTA	0.316
ACTTTCCA	-0.205
ACCGTGCG	0.161
ACGAGGTG	0.397
ACGAGTCG	0.384
AATACGAA	0.419
CGCCGTAA	0.26
GTATAAAA	0.335
AACGACTG	0.393
CGTGTTCA	0.0358
AGTATGGC	-0.0838
GGTGCCAA	-0.179
AGAAACGC	-0.0375
CCGTTTAC	0.416

Sequence	PBM E-score
CAGCGTCG	0.0918
ACCGACGT	0.329
TCGCCCGA	-0.102
AGGACGTG	-0.194
ACTCGTAT	0.479
TACGAAGA	0.444
CCCGTTCA	0.267
CCGACGGA	0.0916
AGTACGAA	0.42
GGACTGGA	-0.323
ACTTACGG	0.207
AGACGGCC	-0.223
CACCAATA	-0.0897
ATAAGCCC	-0.136
CCGTCTTC	-0.175
GGCGTTGA	-0.126
GACTTTTA	-0.222
AACTTGGT	0.0861
CCGACGGC	0.129
CGTCGTAC	0.486
GGGTACGA	0.491
ATCGCCGA	0.00202
CGCTTGGC	0.0372
CCACGATC	0.0737
ACGTATTC	0.144

Sequence	PBM E-score
CCTTTTCC	0.055
CATACGAC	0.451
CACAACTC	0.144
GGCGTACA	0.16
TGGACCCA	-0.131
AATACCGG	-0.042
AAGCTCAG	-0.321
CTTCTAAA	-0.0244
GACAGAGA	0.0187
CCAAACGA	0.437
CGCGTAGA	0.107
CCTATGGA	-0.192
TCCGAGAA	0.265
AGAAATAA	-0.0747
GTCTGGTA	0.00642
AGACCGCA	-0.0494
CCACTTCC	0.0365
CGTACGAG	0.473
GTTACGGA	0.233
GCCCGTCC	-0.279
ACGCGGTG	-0.00032
GAAAAAGC	-0.00535
AGCGATTC	0.12
ATTCGTTA	0.309
AACATCAA	0.0313

Sequence	PBM E-score
AGTCGTAT	0.46
GCCGTTAA	0.24
CGTTCCTA	0.439
AGCTGCCA	-0.171
GCTTACTA	-0.087
GCGTCGCA	0.23
TAGTACAA	0.0161
AGATACGG	0.28
CATCAGAG	-0.126
ACGATCTA	0.22
TCATACGA	0.463
AACGAGGC	0.434
AATCTCGT	0.386
GGTTACCA	0.0711
ATCCGTAC	0.363
CAACGATG	0.207
CCTTACTA	0.0754
CCTAAACG	0.407
AATACGTC	0.0846
CACGTTCA	-0.131
CCCGTACG	0.402
ATCGTACC	0.479
CAGGAACC	-0.171
GATACGTA	0.253
CATACGTC	0.0749

Sequence	PBM E-score
ATATAGGC	-0.00233
TACGAGGA	0.466
AAGAGACG	0.0921
AGTAGGCC	0.00266
CGGATCTA	0.0938
AGTACCCA	-0.208
CACGTAAG	0.0432
AAGACGCG	-0.012
GAGCGAGC	0.354
GTGTACGA	0.481
AACCTAGC	-0.09
AGACGACC	0.0158
GCCGGTAC	0.129
GAATCGAC	0.163
CCGTATCG	0.291
AAGCCGAG	0.0901
GAATCGTC	0.14
AATCGTTA	0.269
CATTAGGG	-0.168
ATCGTTCC	0.478
CATCAGCC	-0.121
CGTACACC	0.37
ACTCGTTG	0.274
AGCGTACA	0.179
ATACGGAC	0.362

Sequence	PBM E-score
GACGACTA	-0.121
AAACGTAT	0.319
GTGTTTCA	-0.0721
TCACGAGA	0.0348
CGTACTTA	0.375
CGGCTCCC	-0.0756
ATCTCGTG	0.193
ATAGTCGC	0.146
ACGGAGGA	0.151
AGTCGTCC	-0.0209
CACGACTG	0.0526
AAATGCGC	-0.0587
TCCGAACA	0.0654
CACATACG	0.335
ATCGACGA	-0.00044
AGTCGTAC	0.46
ACCGAAAT	0.15
CGGGACAC	-0.0319
CCGGAACC	-0.0325
ACGGGTTA	0.217
ACGCGGGA	0.062
CCCGTAGA	-0.00351
GAGTACGA	0.426
CCCCTCGG	0.266
GCGAGGCC	0.251
